Biological target: T1, Aspartate--tRNA(Asp/Asn) ligase (Mycobacterium tuberculosis (strain ATCC 25618 / H37Rv)) (UniProt P9WFW3); also: in the data most compounds retested in dose-response had high values
T1 sequence (whole entry): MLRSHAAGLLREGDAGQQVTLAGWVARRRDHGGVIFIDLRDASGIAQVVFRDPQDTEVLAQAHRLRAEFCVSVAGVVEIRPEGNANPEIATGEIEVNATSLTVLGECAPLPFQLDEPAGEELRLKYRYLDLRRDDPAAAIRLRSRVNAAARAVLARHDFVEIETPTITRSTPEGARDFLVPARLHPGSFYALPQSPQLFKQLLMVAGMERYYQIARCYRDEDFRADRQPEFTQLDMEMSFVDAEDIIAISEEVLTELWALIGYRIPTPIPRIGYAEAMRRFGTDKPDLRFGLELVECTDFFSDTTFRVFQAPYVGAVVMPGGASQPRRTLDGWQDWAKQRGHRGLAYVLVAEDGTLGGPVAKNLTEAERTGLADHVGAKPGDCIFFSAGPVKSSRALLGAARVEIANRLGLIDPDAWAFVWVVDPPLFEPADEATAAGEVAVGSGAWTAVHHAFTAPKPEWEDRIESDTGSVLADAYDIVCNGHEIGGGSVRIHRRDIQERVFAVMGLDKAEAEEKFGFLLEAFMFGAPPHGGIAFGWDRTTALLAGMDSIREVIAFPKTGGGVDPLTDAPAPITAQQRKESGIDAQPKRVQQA
Assay: Assay for Asp RNA synthetase-1 from Mycobacterium tuberculosis
Assay type: functional
Set-up: scale not given: direction of the effect not stated beside the values
Details: 30 µM

Row | Compound | Percent Effect [%]
1 | COCc1cnc2n1CCN(Cc1cccnc1)C2C (stereo unspecified) | 4.46
2 | CCN(CC)CCNc1ncc(-c2cc(C)no2)c(-c2ccoc2C)n1 | 2.28
3 | CC(C)(C)c1ncc(C(=O)NCCS(N)(=O)=O)s1 | -1.74
4 | CN(Cc1ccco1)C[C@H]1OC[C@@H]2CCN(Cc3cccs3)C[C@@H]21 | 3.35
5 | O=C(c1cscn1)N1CCC[C@]2(C[C@H](OCC3CC3)CO2)C1 | 3.34
6 | CC(C)NC(=O)N1CCN(Cc2ccccn2)CC2(CC(=O)N(C)C2)C1 (stereo unspecified) | -0.228
7 | COc1ccc(CN(C)CC2(O)CCN(C(=O)c3cccn3C)C2)cc1 (stereo unspecified) | 2.04
8 | CC(C)c1ncncc1C(=O)NCCN1CCCS1(=O)=O | -2.86
9 | COc1cc(CNC(=O)C2CC(=O)N(C(C)C)C2)ccn1 (stereo unspecified) | -1.66
10 | Cc1cccc(CNCc2c(C)nn(C)c2N2CCOCC2)n1 | 3.77
11 | Cn1ncc2c1NC(=O)CC2c1ccccc1Cl (stereo unspecified) | 1.14
12 | Cc1nc(CN2CCc3ncnc(-c4ccc(F)cc4)c3CC2)cs1 | -0.199
13 | Cc1nn(C)c2sc(C(=O)N3CCCC(n4ccnc4C)C3)cc12 (stereo unspecified) | -1.41
14 | Cc1ncc(CNC2CCCN(Cc3noc(C4CC4)n3)C2)s1 (stereo unspecified) | -4.12
15 | CN(CCn1nc2ccccn2c1=O)CC(=O)N1CCCC1 | -1.5
16 | O=C(c1cc(COc2ccc3c(c2)OCO3)[nH]n1)N1CCCC1 | 0.912
17 | COc1ccc(F)cc1CN1CCCC(c2cc(C(N)=O)[nH]n2)C1 (stereo unspecified) | -5.13
18 | CC1CN=C(N2CCN(C(=O)Nc3nc(-c4ccccc4)ns3)CC2)S1 (stereo unspecified) | 3.62
19 | O=C(NCCC(=O)N1CCCc2ccccc21)c1c(O)cc(F)cc1F | -3.63
20 | c1cnnc(N2CCCC2CNc2ncnc3ccccc23)c1 (stereo unspecified) | 3.45
21 | CC(=O)c1cc(CC(=O)NCc2c(F)cccc2F)cs1 | -0.993

Biological target: Shiga toxin 2 (Escherichia coli O157:H7) (UniProt P09385+P09386)
Assay: E. coli 0.157:H7 Shiga Toxin SOP - stx2 screening assay
Assay type: functional
Set-up: scale not given: direction of the effect not stated beside the values
Details: 30 µM

Row | Compound | Percent Effect [%]
22 | COc1ccnc(N2CCN(C(=O)Cc3ccc(C)s3)CC2)n1 | 5.8
23 | COC(CNC(=O)N1CCC(n2cncn2)CC1)c1ccccc1 (stereo unspecified) | 7.26
24 | Cc1ccc(CC(=O)N2CC[C@@H]3CN(CCN(C)C)CCO[C@@H]3C2)cc1 | -3.9
25 | Cn1cc(CN2CC[C@H]3C[C@H](c4nc(C5CC5)cs4)O[C@@H]3C2)cn1 | -28.1
26 | CCCS(=O)(=O)Nc1ccc2c(c1)OCC(C)(C)C(=O)N2C | -2.5
27 | O=c1c2sccc2nc2n1CCN(Cc1cccs1)CC2 | 8.96
28 | CS(=O)(=O)NCC1CCCN(C(=O)COc2ccc(F)cc2)C1 (stereo unspecified) | -25.1
29 | Cc1cc(C)n(CC2CCCCN2C(=O)c2ccc3nncn3c2)n1 (stereo unspecified) | 14.5
30 | Cc1ccc([C@@H]2CN(C(=O)c3cccnn3)C[C@H]2NC(=O)C2CC2)cc1 | 29.5
31 | CC(C)c1cc(NC(=O)CN2CCC(N3CCCCC3)CC2)on1 | -28.7
32 | CN(C)CC1CN(Cc2cccc(C(=O)N(C)C)c2)CCO1 (stereo unspecified) | -24.2
33 | CC(=O)NCc1ccc(C(=O)N2CCCC2c2cnn(C)c2)o1 (stereo unspecified) | 21.1
34 | Cn1cnc(-c2cc(C(=O)N3CCOCC3)c3ccccn23)c1 | -6.75
35 | CC(C)(C)c1nc(CN(Cc2cccs2)C2CCS(=O)(=O)C2)no1 (stereo unspecified) | 24.2
36 | CCc1nccn1C1CCCN(C(=O)c2cnc3ccccc3n2)C1 (stereo unspecified) | 11.4
37 | O=C(c1ccoc1)N1CC[C@@H]2O[C@H](COCc3ccccn3)CC[C@@H]21 | -5.78
38 | CCN1CCN(C(=O)c2ccn(C)c(=O)c2)CC1 | -14.7
39 | CCN(CC)C(=O)CCc1c(C)nc2cc(O)nn2c1C | -6.53
40 | Cc1cc(NCc2cccnc2)n2nc(C)cc2n1 | 13.8
41 | COCc1cnc2n1CCN(Cc1cccnc1)C2C (stereo unspecified) | -10.3

Row | Compound | Percent Effect [%]
42 | CCN(CC)CCNc1ncc(-c2cc(C)no2)c(-c2ccoc2C)n1 | 7.04
43 | CC(C)(C)c1ncc(C(=O)NCCS(N)(=O)=O)s1 | 28.8
44 | CN(Cc1ccco1)C[C@H]1OC[C@@H]2CCN(Cc3cccs3)C[C@@H]21 | -17.4
45 | O=C(c1cscn1)N1CCC[C@]2(C[C@H](OCC3CC3)CO2)C1 | -17.4
46 | CC(C)NC(=O)N1CCN(Cc2ccccn2)CC2(CC(=O)N(C)C2)C1 (stereo unspecified) | -14.2
47 | COc1ccc(CN(C)CC2(O)CCN(C(=O)c3cccn3C)C2)cc1 (stereo unspecified) | -5.84
48 | CC(C)c1ncncc1C(=O)NCCN1CCCS1(=O)=O | 6.66
49 | COc1cc(CNC(=O)C2CC(=O)N(C(C)C)C2)ccn1 (stereo unspecified) | -62.3
50 | Cc1cccc(CNCc2c(C)nn(C)c2N2CCOCC2)n1 | -0.864
51 | Cn1ncc2c1NC(=O)CC2c1ccccc1Cl (stereo unspecified) | 6
52 | Cc1nc(CN2CCc3ncnc(-c4ccc(F)cc4)c3CC2)cs1 | 5.58
53 | Cc1nn(C)c2sc(C(=O)N3CCCC(n4ccnc4C)C3)cc12 (stereo unspecified) | -28.1
54 | Cc1ncc(CNC2CCCN(Cc3noc(C4CC4)n3)C2)s1 (stereo unspecified) | 28.2
55 | CN(CCn1nc2ccccn2c1=O)CC(=O)N1CCCC1 | -5.38
56 | O=C(c1cc(COc2ccc3c(c2)OCO3)[nH]n1)N1CCCC1 | -23.7
57 | COc1ccc(F)cc1CN1CCCC(c2cc(C(N)=O)[nH]n2)C1 (stereo unspecified) | 1.05
58 | CC1CN=C(N2CCN(C(=O)Nc3nc(-c4ccccc4)ns3)CC2)S1 (stereo unspecified) | -38.1
59 | O=C(NCCC(=O)N1CCCc2ccccc21)c1c(O)cc(F)cc1F | -9.36
60 | c1cnnc(N2CCCC2CNc2ncnc3ccccc23)c1 (stereo unspecified) | -33.7
61 | CC(=O)c1cc(CC(=O)NCc2c(F)cccc2F)cs1 | 4.94
